This note sets out measurements from PubChem BioAssay AID720597 (Broad Institute, 2013).

Structures are written as SMILES. Entries with a potency or affinity are not part of this list. The source made the active and inactive calls.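 How the source made its calls: active means fitted half-maximal dose no more than twice the top valid tested dose, for compounds that lower signal; inconclusive means fit invalid, or curve flat with activity between -70 and -30; inactive means potency past limit, curve flat within ±30, or signal increasing.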

The target in this assay is NAD-dependent protein deacylase sirtuin-5, mitochondrial (Homo sapiens) (UniProt Q9NXA8). Description: SIRT5 deacylase inhibitors, dose response, biochemical, fluorescence imaging, cherry-pick, set 6 (AID 720597).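 Further: lower AMC signal can also come from blocking the trypsin step.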 Particulars: Purified SirT5, succinyl-peptide-AMC/trypsin fluorescence; series mostly up to 15 µM.
Chain of NAD-dependent protein deacylase sirtuin-5, mitochondrial (Homo sapiens) (Q9NXA8 whole entry, looked up): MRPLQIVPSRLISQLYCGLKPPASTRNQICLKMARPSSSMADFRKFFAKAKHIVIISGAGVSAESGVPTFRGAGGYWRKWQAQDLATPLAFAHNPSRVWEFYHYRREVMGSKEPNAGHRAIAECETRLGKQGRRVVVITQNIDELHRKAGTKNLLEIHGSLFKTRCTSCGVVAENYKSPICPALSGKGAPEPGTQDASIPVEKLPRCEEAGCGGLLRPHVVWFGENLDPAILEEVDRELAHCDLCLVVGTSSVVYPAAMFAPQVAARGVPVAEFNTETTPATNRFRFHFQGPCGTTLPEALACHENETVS
Consider `C[C@@H]1CN([C@H](C)CO)S(=O)(=O)c2ccc(C#Cc3cccc(F)c3)cc2O[C@@H]1CN(C)CC1CC1`, for which the molecule was called inactive.
`COc1ccc(S(=O)(=O)Nc2ccc3c(c2)C(=O)N([C@H](C)CO)C[C@@H](C)[C@H](CN(C)Cc2ccc(C(F)(F)F)cc2)OCCCC[C@H](C)O3)cc1`: the molecule was classed as inactive.
Regarding `C[C@H]1CN([C@@H](C)CO)S(=O)(=O)c2ccc(C#CC3CC3)cc2O[C@H]1CN(C)C(=O)c1ccccn1`, the call was inactive.
For `Cc1noc(C)c1NC(=O)Nc1cccc2c1O[C@H](CN(C)Cc1ccc(Oc3ccccc3)cc1)[C@H](C)CN([C@@H](C)CO)C2=O` the value was “inactive”; for `Cc1ccc(S(=O)(=O)N(C)C[C@@H]2OCCCC[C@@H](C)Oc3ccc(NS(=O)(=O)c4ccccc4)cc3C(=O)N([C@@H](C)CO)C[C@@H]2C)cc1`, “inactive”.
Turning to `COc1ccc(S(=O)(=O)Nc2ccc3c(c2)C(=O)N([C@H](C)CO)C[C@H](C)[C@@H](CN(C)Cc2ccc(C(F)(F)F)cc2)OCCCC[C@@H](C)O3)cc1`, the molecule was classed as inactive.
As to `COc1cccc(CN(C)C[C@@H]2OCc3ccccc3-c3c(n(C)c4ccccc34)C(=O)N([C@H](C)CO)C[C@H]2C)c1`, the outcome was inactive.
With `C[C@@H]1CN([C@@H](C)CO)S(=O)(=O)c2ccc(C#Cc3ccc(F)cc3)cc2O[C@@H]1CN(C)S(=O)(=O)c1ccc(F)cc1`, the molecule was called inactive.
As to `CCCC#Cc1ccc([C@H]2[C@H]3CN(C(=O)Cc4cccnc4)CC(=O)N3[C@H]2CO)cc1`, the call was inactive.
Turning to `CN(C)C(=O)c1cccc(-c2ccc([C@H]3[C@@H](CO)N4CCCCN(S(C)(=O)=O)C[C@@H]34)cc2)c1`, the result was inactive.
With `C[C@H](CO)N1C[C@H](C)[C@H](CN(C)S(=O)(=O)c2ccc(Cl)cc2)OCCCC[C@H](C)Oc2ccc(NC(=O)Nc3ccc4c(c3)OCO4)cc2C1=O` the entry was “inactive”; with `C[C@H]1CN([C@@H](C)CO)S(=O)(=O)c2ccc(-c3cncnc3)cc2O[C@H]1CN(C)Cc1ccc(Oc2ccccc2)cc1`, “inactive”.
With `CCCC(=O)Nc1ccc2c(c1)OC[C@H](C)N(Cc1ccccc1)C[C@H](C)[C@@H](OC)CN(C)C2=O` the entry was “inactive”; with `C[C@H]1CCCCO[C@@H](CN(C)Cc2ccc(C(F)(F)F)cc2)[C@@H](C)CN([C@@H](C)CO)C(=O)c2cc(NS(=O)(=O)c3ccc(F)cc3)ccc2O1`, “inactive”.
As for `C[C@@H]1CN([C@H](C)CO)C(=O)c2c(c3ccccc3n2C)-c2ccccc2CO[C@@H]1CN(C)S(=O)(=O)c1ccc(Cl)cc1`, the outcome was inactive.
With `CC(C)NC(=O)N(C)C[C@H]1Oc2ccc(NC(=O)Cc3ccccc3)cc2C(=O)N([C@H](C)CO)C[C@@H]1C`, the molecule was called inactive.
For the molecule `C[C@@H]1CCCCO[C@@H](CN(C)S(=O)(=O)c2ccc(Cl)cc2)[C@H](C)CN([C@@H](C)CO)C(=O)c2cc(NS(=O)(=O)c3ccccc3)ccc2O1`, the call was inactive.
In the case of `Cc1ccc(S(=O)(=O)N(C)C[C@@H]2Oc3ncc(C#Cc4ccc(C(F)(F)F)cc4)cc3C(=O)N([C@H](C)CO)C[C@@H]2C)cc1`, the outcome was inactive.
In the case of `COCC(=O)NC[C@H]1N[C@H](CO)[C@@H]1c1ccc(C2=CCCCC2)cc1`, the molecule was called inactive.
Turning to `C[C@@H]1CN([C@H](C)CO)C(=O)c2cc(NS(=O)(=O)c3ccc(Cl)cc3)ccc2O[C@H]1CN(C)Cc1ccc2c(c1)OCO2`, the molecule was called inactive.
As for `COc1ccc(S(=O)(=O)N(C)C[C@@H]2Oc3ccc(NC(=O)CCC(F)(F)F)cc3C(=O)N([C@H](C)CO)C[C@H]2C)cc1`, the molecule was called inactive.
For `C[C@@H]1CN([C@@H](C)CO)C(=O)Cc2cc(NS(=O)(=O)c3ccc(F)cc3)ccc2O[C@@H]1CN(C)Cc1ccc(C(F)(F)F)cc1` the value was “inactive”.
For `C[C@H]1CN([C@@H](C)CO)S(=O)(=O)c2ccc(/C=C/c3ccccc3)cc2O[C@H]1CN(C)Cc1ccccc1` the value was “inactive”.
Take `OC[C@@H]1[C@H](c2ccccc2)C2(CN(Cc3nccs3)C2)N1Cc1cccnc1`: the molecule was called inactive.
With `C[C@H](CO)N1C[C@H](C)[C@H](CN(C)Cc2ccccc2F)Oc2cc(C#CC3CC3)ccc2S1(=O)=O` the entry was “inactive”; with `CC(C)C#Cc1cnc2c(c1)C(=O)N([C@H](C)CO)C[C@@H](C)[C@H](CN(C)C(=O)CN1CCOCC1)O2`, “inactive”; with `CN(C)C(=O)c1cccc(-c2ccc([C@@H]3[C@@H](CO)N4CCCCN(S(C)(=O)=O)C[C@H]34)cc2)c1`, “inactive”.
For the molecule `C[C@H]1CN([C@@H](C)CO)S(=O)(=O)c2ccc(C#Cc3ccc(F)cc3)cc2O[C@H]1CN(C)C(=O)NC1CCCCC1`, the call was inactive.
